Compound activity as filed in PubChem.
IDE cell inh: human IDE inhibitors in live cells, primary screen, fluorescence polarization, HEK cells, FAbetaB substrate; Insulin-degrading enzyme (Homo sapiens), P14735; FAbetaB cleavage; inhibition, % at 5.59 µM; 320,000 compounds, 0.41% hits;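 active = percent inhibition above the average of all tested compounds plus 3 SD, set per screening campaign, cut at about 16% in these data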;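 note: IDE supplied by intact live HEK cells; FP after avidin binding of uncleaved biotin substrate so inhibition keeps polarization high; 0% = DMSO wells and 100% = 60 µM reference IDE inhibitor Ii1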
IDE cell activ: human IDE activators in live cells, primary screen, fluorescence polarization, HEK cells, FAbeta-B substrate. Insulin-degrading enzyme (Homo sapiens), P14735. FAbeta-B cleavage; 0% vehicle, 100% cell-free pure enzyme wells. activation, % at 5.96 µM. 340,000 compounds, 0.073% hits. AID 493087, 2011;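 active = activation above the mean of all tested compounds plus 3 SD, set per screening campaign, cut at about 17% in these data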
PKA-R2B act: activators of PKA-R2B holoenzyme, primary screen, biochemical, fluorescence polarization, Cy5-IP20, human; cAMP-dependent protein kinase catalytic subunit beta (Homo sapiens) + cAMP-dependent …; 340,000 compounds, 0.079% hits; activation, % at 11.4 µM; PKA-R2B holoenzyme dissociation; R2B truncated from residue 108, S112A mutant; 0% DMSO only, 100% 113 µM cGMP; AID 504700, 2011;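 active = activation above a cutoff set at the mean over all compounds plus 3 SD, cut at about 18% in these data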;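 note: higher means more holoenzyme dissociation and a rise in polarization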
Rin1-Abl PPI inh: inhibitors of Rin1-Abl protein binding, primary screen, biochemical, TR-FRET. Tyrosine-protein kinase ABL1 (Homo sapiens) + Ras and Rab interactor 1 (Homo sapiens), …. 360,000 compounds, 0.4% hits. AID 588664, 2011. inhibition, % at 7.35 µM; in the data active = inhibition above about 5%, passing the limit was not always enough
PKA-R1A activ: activators of PKA-R1A holoenzyme, primary screen, biochemical, fluorescence polarization, Cy5-IP20, bovine R1A, mouse PKAc; cAMP-dependent protein kinase type I-alpha regulatory subunit (Bos taurus) + …; PKA-R1A dissociation; scaled: DMSO 0%, 113 µM cGMP 100%; activation, % at 11.4 µM; 340,000 compounds, 0.083% hits; AID 504707, 2011;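 active = percent activation above the mean of all tested compounds plus 3 SD, cut at about 19% in these data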;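 note: higher means more PKAc released from R1A so a rise in polarization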
E coli Lon inh: inhibitors of E. coli Lon protease, primary screen, biochemical, fluorescence polarization; P0A9M0; purified E. coli Lon protease; inhibition, % at 7.94 µM; 360,000 compounds, 0.42% hits; in the data active = inhibition above about 13%, passing the limit was not always enough;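 note: 0% = enzyme with probe and DMSO and 100% = no enzyme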
E coli Lon conf: E. coli Lon protease inhibitor retest, confirmation, biochemical, fluorescence polarization. shares compounds with E coli Lon inh. purified E. coli Lon. inhibition, % at 7.94 µM. 1,400 compounds, 31% hits. AID 602230, 2012; in the data active = inhibition above about 16%;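 note: 0% = enzyme with probe and DMSO and 100% = no enzyme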
* = called active by the depositor; / = no result given. Most compounds without a hit are left out; they make up all but 1.3% or so of the library.

SMILES | IDE cell inh | IDE cell activ | PKA-R2B act | Rin1-Abl PPI inh | PKA-R1A activ | E coli Lon inh | E coli Lon conf
CC1(C)CC(=O)C2=C(C1)Nc1ccccc1NC2c1ccc(F)cc1 (stereo unspecified) | 0 | 4 | 3 | -1 | 5 | 3 | /
Cc1cccc(Nc2ccc(C(=O)N3CCOCC3)cn2)c1 | -5 | 1 | -4 | -3 | 8 | 0 | /
C/C(=N\NC(=O)CN1CCN(Cc2ccccc2)CC1)c1ccncc1 | 0 | 3 | -2 | -3 | -4 | 1 | /
Cc1onc(-c2ccccc2)c1C(=O)N/N=C/c1ccc(Br)cc1 | 0 | -2 | -12 | 0 | -11 | -2 | /
COc1ccc(-n2c(N)c(C(=O)NCc3ccco3)c3nc4ccccc4nc32)cc1 | 0 | 4 | -6 | 2 | 4 | -20 | /
O=C(/C=C/c1ccc(Br)cc1)NC(=S)N1CCOCC1 | 3 | -5 | -6 | -2 | 0 | -4 | /
Cc1cc2cc(CNC(=O)c3ccco3)ccc2n1C | 3 | 0 | 3 | -4 | -11 | 14* | 14
COc1cccc(C2=CC(c3cccs3)n3nnnc3N2)c1 (stereo unspecified) | 0 | -6 | -18 | 2 | -5 | 35* | 10
Cc1ccc(OCC(=O)N/N=C2\CC(=O)CC(C)(C)C2)c(Br)c1 | / | 6 | -4 | 1 | -4 | 15* | -7
CCOC(=O)N1CCN(CC(=O)c2ccc(O)cc2O)CC1 | 4 | 2 | -6 | -1 | -6 | 25* | 29*
NC(=O)CSc1cn(Cc2cccc(F)c2)c2ccccc12 | -3 | 0 | 0 | 3 | -2 | 26* | -9
O=C(N/N=C\c1ccccc1)c1cccc(C(=O)N/N=C\c2ccccc2)n1 | 4 | / | / | -2 | / | 1 | /
CC(C)N1CCN(C(=O)c2ccc([N+](=O)[O-])cc2)CC1 | 0 | / | / | 0 | / | 20 | /
CCOC(=O)c1c(=O)n(O)c2ccc(OC)cc2[n+]1[O-] | 6 | -4 | 5 | 2 | -4 | 83* | 29*
COc1cc(C2NCCC(=O)C2(C)C)cc(OC)c1OC (stereo unspecified) | 3 | -2 | 5 | -1 | -14 | -10 | /
Cc1cccc(-n2c(Cc3cc(=O)[nH]c(=O)[nH]3)nnc2SCC(=O)NCC2CCCO2)c1 (stereo unspecified) | 2 | 0 | -2 | -3 | 7 | 6 | /
COc1cc(OC)c2ccc(=O)oc2c1C(CC(=O)N1CCCC1)c1ccc2c(c1)OCO2 (stereo unspecified) | 6 | 8 | -4 | 0 | 5 | -14 | /
CN1/C(=C/C=C(C#N)C#N)C(C)(C)c2ccccc21 | -5 | -3 | -1 | 2 | -13 | -1 | /
Cn1c(=O)c2[nH]c(-c3ccccc3Cl)c(O)c2n(C)c1=O | -2 | -2 | -5 | -1 | -1 | 139* | 13
C=CC[C@H](CC(=O)N(CCO)Cc1ccccc1)C(=O)N[C@H](COC(=O)[C@@H](CC=C)CC(=O)OC(C)(C)C)c1ccccc1 | 1 | 7 | -8 | 1 | -5 | 20* | 11
Cc1ccc(-c2nc3ncccc3o2)cc1NC(=O)c1cccnc1 | 5 | 2 | 0 | 2 | 15 | 31* | -8
C#CCOCCOCCOCCNc1nc(N2CCN(C(=O)CCCCCCCCCCNC(=O)[C@H](CCC(=O)O)n3cc(CCCCCN)nn3)CC2)nc(N2CCN(C(=O)CCCCCCCCCCNC(=O)[C@@H]([C@H](C)O)n3cc(C)nn3)CC2)n1 | 5 | 4 | -4 | 7 | -3 | -8 | /
CCOc1ccc(N2C(=O)CC(NCC3CCCO3)C2=O)cc1 (stereo unspecified) | 3 | 4 | 3 | 4 | -13 | 16* | 5
